# HCV inh: blocks hepatitis C virus | hit rate 3.4% among 340,000 | Potency, µM (top dose mostly 41.8 µM), usual class: inhibitors | Huh7.5.1 HCVcc-Cre infection, luciferase reporter, 44 h
#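 1,000 cells/well; 4 h culture; + compound; + HCVcc-Cre (~0.5 moi); 44 h; luciferase substrate, RT 15 min; read 15 sec.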
# Pf growth 96h: P. falciparum growth inhibition at 96 hour, primary screen for plastid delayed-death inhibitors; P. falciparum luciferase reporter growth, 96 h; Potency, µM (series often up to 28.7 µM), hits mostly inhibitors; hit rate 6.9% among 320,000; AID 504834
#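 Compounds incubated with erythrocytes infected by luciferase-expressing P. falciparum (2% hematocrit, 0.05% parasitemia final) for 96 hours, 37 C in 5% CO2. Growth inhibition scored as decreased luciferase luminescence.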
# AMA1-RON2 inh: disrupts binding of P. falciparum AMA1 to RON2; AlphaScreen AMA1-biotinylated RON2 peptide binding; Potency, µM (series often up to 58.2 µM), usual class: inhibitors; hit rate 0.2% among 360,000; AID 720542; further: nearly all actives have a fitted effect of over 45% in size
#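 AMA1 (3D7) with his tag at 25 nM final met compounds first, then biotinylated RON2 peptide at 25 nM; detection used donor plus acceptor beads, 10 µg/mL apiece, read by AlphaScreen after 30 min at room temperature.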
# Pf growth 48h: P. falciparum growth inhibition at 48 hours (one generation). P. falciparum luciferase growth in erythrocytes, 48 h. Potency, µM (highest dose often 28.7 µM), actives largely listed as inhibitors. hit rate 5.9% among 310,000
#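 Luciferase-expressing P. falciparum in infected erythrocytes (2% hematocrit, 0.1% parasitemia final) in RPMI 1640/0.5% Albumax were exposed to compound for 48 hours at 37 C, 5% CO2; growth read as luminescence.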
# A number is an active result; i = inactive; ? = inconclusive; nt = no result shown; [ ] = dose if it differs, or a comment. Most compounds without a hit are left out; they make up all but 11% or so of the library. The call rests on the fitted dose curve; in most records, active means well fitted curve in the direction sought with a large enough effect; inconclusive means small, poorly fitted or top-dose-only effect, or another doubt; inactive means no such curve, though single readings can be large; an effect the other way counts as inactive or inconclusive.
SMILES,HCV inh,Pf growth 96h,AMA1-RON2 inh,Pf growth 48h
CC1(C(=O)Nc2cccc(C#N)c2)CCN1C(=O)C/C=C/c1ccccc1 (stereo not given),nt,nt,i,nt
COc1cccc(/C(O)=C2\C(=O)C(=O)N(c3ccccn3)C2c2ccccc2OC)c1 (stereo not given),i,5.2µM,i,i
O=C(CCn1c(=O)[nH]c2ccsc2c1=O)NCc1ccc(F)cc1,i,i,i,?
COc1ccc(NC(=O)CCCCCN2C(=O)[C@@H]3Cc4ccccc4CN3C2=O)cc1Cl,?,12µM,i,i
O=C(COC(=O)c1cc(=O)[nH]c2ccccc12)Nc1ccc(F)cc1,i,nt,i,nt
CCN1CCc2c(OCC(=O)Nc3ccc4c(c3)OCCO4)cccc2C1=O,nt,6.57µM,nt,i[1.15 µM]
Cc1cc(C(=O)NNC(=O)c2ccc(Cl)cc2)c2ccccc2n1,i,i,i,i
CC1=C(C(=O)N(C)C)CC(CC(=O)NCc2cccs2)C(=O)N1CCCN1CCCC1=O (stereo not given),nt,nt,i,nt
O=C(Nc1cccc(-c2cccc(F)c2)c1)C1CCN(C2CCOCC2)CC1,13µM,7.4µM,i,?
COC(=O)C(NC(=O)c1cccnc1Cl)C(C)C (stereo not given),i,i,i,i
CN1C(=O)c2ccc(S(=O)(=O)c3ccc(C(=O)O)cc3)cc2C1=O,i,i,i,i
CC(C)Cn1nc(NC(=O)C(C)(C)C)c2cc3ccccc3nc21,i,?,i,9.28µM
O=C(NCCN1CCN(C(=O)c2cccc(OC(F)F)c2)CC1)c1cccc(OC(F)F)c1,?,nt,i,nt
CCc1nc2ccc(C(=O)N(C)C(C)C)cn2c1N(CCC(C)C)CCN(C)C,nt,nt,i,nt
O=C(CN1C(=O)C2CCCN2c2ncc(Cl)cc21)NCc1ccc2c(c1)OCO2 (stereo not given),?,i,i,9.3µM
Cc1ccccc1C(=O)NC1CCN(Cc2nnnn2C(C)(C)C)CC1,i,i,i,i
CCC(CC)C(=O)N(C)c1c(C)nc2c(OCc3ccc(C#N)cc3)cccn12,nt,nt,i,nt
CCOC(=O)C1=CCC(c2cccn2C(=O)OC(C)(C)C)N(S(=O)(=O)c2ccc(C)cc2)C1 (stereo not given),nt,nt,i,nt
COc1ccc(S(=O)(=O)N2CCC(C(=O)NC3CC3)CC2)cc1,i,i,i,9.3µM
COc1ccc(Cc2nc(-c3ccc(NC(=O)c4cccnc4)cc3)no2)cc1,i,i,i,5.22µM
CC(C)(C)NC(=O)[C@@H]1CC[C@@H]2[C@@H]3CC[C@@H]4NC(=O)C=C[C@@]4(C)[C@H]3CC[C@]21C,nt,i,nt,i
NCCNc1ccc([N+](=O)[O-])c(Sc2nc3ccccc3[nH]2)c1,i,13µM,i,?
CCOC(=O)C1=CCN(S(=O)(=O)c2ccc(C)cc2)C1c1cccc2ccccc12 (stereo not given),nt,nt,i,nt
COc1nc2ccccc2nc1CCC(=O)O,i,?,i,i
NS(=O)(=O)c1ccc(CCNc2ccnc3cc(Cl)ccc23)cc1,?,i,i,12µM
SMILES,HCV inh,Pf growth 96h,AMA1-RON2 inh,Pf growth 48h
COc1cc(C(=O)Nc2nnc(C3CC3)s2)ccc1OCc1c(C)noc1C,i,?,i,?
CC1CCc2c(nc3sc4c(c3c2N)CCCC4)C1 (stereo not given),11.2µM,?,i,i
Cc1cc(=O)[nH]c(SCC(=O)c2ccc(O)c(O)c2)n1,i,?,i,?
CCCc1cc(=O)oc2cc(OCC(=O)N3CCN(C(=O)C4COc5ccccc5O4)CC3)ccc12 (stereo not given),?,11.7µM,i,?
CCOC(=O)CSc1ccc(C(=O)N2CCC3(CC2)OCCO3)cc1[N+](=O)[O-],i,7.38µM,i,?
CCSc1cc(N2CCOCC2)nc(-c2ccccc2)n1,i,?,i,?
COc1cc(C(C)=O)ccc1OCC(=O)Nc1cc(S(=O)(=O)N2CCOCC2)ccc1N1CCCC1,i,nt,i,nt
O=C(Nc1ccc([N+](=O)[O-])cc1)N1CCCCC1,i,8.3µM,i,i
O=C(c1cc2cc(Cl)ccc2o1)N1CCCC1,i,?,i,?
N#Cc1cn(C2OC(CO)C(O)C2O)c2ncnc(N)c12 (stereo not given),?,nt,i,nt
CC(=O)Nc1ccc(NC(=O)c2ccc(COc3ccc4c(C)cc(=O)oc4c3)cc2)cc1,i,i,nt,i
CC1(c2ccccc2)NC(=O)N(CC(=O)Nc2ccc(N3CCOCC3)cc2)C1=O (stereo not given),i,nt,i,nt
CCNC(=O)C1CCCN(C(=O)c2ccc(OC(F)F)cc2)CC1 (stereo not given),nt,nt,i,nt
Cc1cccc(COCCN2CCN(S(=O)(=O)c3ccccc3)CCC2=O)c1,i,14.7µM,i,i
COC(=O)c1csc(C2OC(CO)C(O)C2O)n1 (stereo not given),nt,nt,i,nt
COc1ccccc1CCC(=O)Nc1cc(S(=O)(=O)N2CCCCC2)ccc1N1CCN(C)CC1,i,?,i,12µM
OCCCC1CCCN(Cc2cn[nH]c2-c2ccc(F)cc2F)C1 (stereo not given),i,7.4µM,i,i
CCc1cc(C(=O)OC)c(NC(=O)CSc2nccn2C)s1,10µM,?,i,i
COc1ccc(OCC(=O)N2N=C(C(F)F)CC2(O)C(F)F)cc1 (stereo not given),i,i,i,i
CS(=O)(=O)c1sc(C#N)c2c1C(=O)CC(c1ccccc1)C2 (stereo not given),?,?,i,11.7µM
NC(=O)[C@@H]1CCCN1Cc1nc(Cc2ccccc2Cl)no1,i,3.7µM,i,i
CC(C)(C)c1ccc(CNc2cc(N3CCOCC3)ccc2[N+](=O)[O-])cc1,10µM,i,?,13µM
Cc1cc(=O)oc2cc(OCC(=O)NCc3ccccn3)ccc12,i,?,i,?
COC(=O)Cn1c2c(c3cc(C)ccc31)CCCC2,i,i,?,i
O=C(OCc1ccccc1)N(CCCCN(CCCNCc1ccccc1)C(=O)OCc1ccccc1)CCCNCc1ccccc1,10µM,nt,?,nt
SMILES,HCV inh,Pf growth 96h,AMA1-RON2 inh,Pf growth 48h
CCN(CC)C(=O)COn1c(SCC(=O)N(CC)CC)nc2ccccc2c1=O,i,nt,i,i
COc1ccc(S(=O)(=O)N2CCN(Cc3cccc(OC)c3)CC2)cc1,i,?,i,i
O=C(N/N=C/c1ccccn1)c1cc([N+](=O)[O-])cc([N+](=O)[O-])c1,i,i,i,?
O=C(NCC1CCCO1)c1ccc2c(=O)n(CC3CCCO3)c(=S)[nH]c2c1 (stereo not given),i,?,i,i
COC(=O)/C=C1/S/C(=N/NC(=O)c2ccc(OC)cc2)NC1=O,i,?,i,i
CCC(C)Sc1cc(-c2nc3ccc(C)cn3c2NCc2ccccc2)ccc1OC (stereo not given),10µM,nt,i,nt
COc1ccc(C2(C)NC(=O)N(CC(=O)Nc3ccc(Br)cc3F)C2=O)cc1OC (stereo not given),?,3.7µM,i,?
Cc1nnc(SCc2cc(=O)oc3cc(O)ccc23)n1Cc1ccccc1,i,2.1µM,i[11.6 µM],?
Oc1cc2c(cc1CN1CCN(c3ccccc3F)CC1)OCO2,i,?,?,9.28µM
CCCCN1CC[C@H]2C=CC[C@@H](C(=O)N3CCOCC3)[C@H]2C1=O,0.56µM,nt,i,nt
CC1(CCc2ccccc2)NC(=O)N(CC(=O)Nc2ccc3c(c2)OCCO3)C1=O (stereo not given),i,i,i,i
